Source: PubChem BioAssay (NCI)
Compounds without any hit were thinned out: in the full panel of roughly 83,000, 20% have a hit.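 Results are percent growth after 48 hours of single-concentration exposure. 100 means growth as in untreated cells, lower positive values show inhibition; negative values down to -100 show cell death.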 The source made the active and inactive calls. Rule for the calls: active = growth percent below 10; inactive = the rest.

Tests used:
Assay in all cases: NCI-60 one-dose screen, 48 h (100 = growth as untreated, 0 = no growth, -100 = all killed)
Conditions in all cases: 10 µM unless noted
T-47D breast = system: T-47D breast
BT-549 breast = system: BT-549 breast
MDA-MB-435 melanoma = system: MDA-MB-435 melanoma
SW-620 colon = system: SW-620 colon
MCF7 breast = system: MCF7 breast
HCT-116 colon = system: HCT-116 colon
HCC-2998 colon = system: HCC-2998 colon
KM12 colon = system: KM12 colon

Measured: growth

COc1cc2oc(-c3cccc(C(=O)Nc4ccc(Cl)cc4)c3)cc(=O)c2c(OC)c1OC
inactive: T-47D breast 24.2% | BT-549 breast 38.5% | MDA-MB-435 melanoma 37.5% | SW-620 colon 50.4% | MCF7 breast 17.2% | HCT-116 colon 15.3% | HCC-2998 colon 22.6% | KM12 colon 26.3%

CCCCCCc1nc2nc(Cl)c(Cl)nc2[nH]1
inactive: T-47D breast 22.7% | BT-549 breast 66.5% | MDA-MB-435 melanoma 61.9% | SW-620 colon 87.6% | MCF7 breast 64.4% | HCT-116 colon 57.1% | HCC-2998 colon 61.3% | KM12 colon 47.6%

COc1ccc(C(O)c2cc3c(N)c(C(=O)Nc4ccc(Br)cc4)sc3nc2C)cc1 (configuration not stated)
inactive: T-47D breast 18.8% | BT-549 breast 50.8% | SW-620 colon 23.7% | MCF7 breast 18.6% | HCT-116 colon 21% | HCC-2998 colon 46.7%
active: MDA-MB-435 melanoma -39.8% | KM12 colon 4.23%

COc1cnccc1-c1nc2ccc3[nH]ncc3c2c2c1CCCC2
inactive: T-47D breast 68.4% | BT-549 breast 43.3% | MDA-MB-435 melanoma 13.2% | SW-620 colon 28.1% | MCF7 breast 43.5% | HCT-116 colon 23.8% | HCC-2998 colon 58.4% | KM12 colon 21.4%

O=C(Nc1ccc2cc3ccc(NC(=O)NC4CCCCC4)cc3nc2c1)NC1CCCCC1
inactive: T-47D breast 81.9% | BT-549 breast 75% | MDA-MB-435 melanoma 95.3% | SW-620 colon 84.3% | MCF7 breast 47.3% | HCT-116 colon 65.1% | HCC-2998 colon 101% | KM12 colon 97%

Clc1ccc(N2N=C(c3cccc(Nc4ccncc4)c3)CC2c2ccccc2)cc1 (configuration not stated)
inactive: T-47D breast 96.9% | BT-549 breast 92.9% | MDA-MB-435 melanoma 67.5% | SW-620 colon 86.2% | MCF7 breast 76.2% | HCC-2998 colon 97% | KM12 colon 90.4%
active: HCT-116 colon -78.7%

O=[N+]([O-])c1cccc(-c2nc(-c3ccc(Cl)cc3Cl)cn2-c2ccccc2)c1
active: MDA-MB-435 melanoma -39.5% | SW-620 colon -52.4% | HCT-116 colon -93.2% | HCC-2998 colon -1.15% | KM12 colon -64.4%
inactive: T-47D breast 15.6% | BT-549 breast 176% | MCF7 breast 20.7%

Cc1ccc(/C=C/C(=O)c2ccc(N)cc2)c(C)c1
inactive: T-47D breast 101% | BT-549 breast 89.6% | MDA-MB-435 melanoma 77% | MCF7 breast 35% | HCT-116 colon 35.8% | HCC-2998 colon 106% | KM12 colon 63.3%
active: SW-620 colon -69.1%

CN1CCN(c2c(F)cc(NC3=C(Cl)C(=O)c4ncccc4C3=O)cc2F)CC1
inactive: T-47D breast 16.1% | BT-549 breast 106% | MDA-MB-435 melanoma 21% | HCC-2998 colon 108% | KM12 colon 105%
active: SW-620 colon -68.4% | MCF7 breast -58.3% | HCT-116 colon -11.3%

Cc1ccc(C2CC(c3cccc(Nc4ccncc4)c3)=NN2c2cc(Cl)cc(Cl)c2)cc1 (configuration not stated)
active: MDA-MB-435 melanoma -63.2% | SW-620 colon -58% | MCF7 breast -45.1% | HCT-116 colon -78.1% | HCC-2998 colon -77.7% | KM12 colon -67.5%
inactive: T-47D breast 80.3% | BT-549 breast 101%

CC(=O)Nc1ccc(C(=O)Nc2cc(-c3ccccc3)ccc2N)cc1
inactive: T-47D breast 66% | BT-549 breast 102% | MDA-MB-435 melanoma 60.1% | SW-620 colon 59.3% | MCF7 breast 55.6% | HCT-116 colon 50.1% | HCC-2998 colon 90.7% | KM12 colon 73.2%

O=C(Nc1nc(-c2ccc(Br)cc2)cs1)c1cc(-c2ccc(Br)cc2)nc2ccc(Cl)cc12
inactive: T-47D breast 56.9% | BT-549 breast 100% | MDA-MB-435 melanoma 104% | SW-620 colon 85.7% | MCF7 breast 68.5% | HCT-116 colon 61.3% | HCC-2998 colon 92.8% | KM12 colon 83.3%

COc1cccc(CCC(=O)c2cc3c(N)c(C(=O)Nc4cccc(Cl)c4C)sc3nc2C)c1
inactive: T-47D breast 28.2% | BT-549 breast 50.6% | SW-620 colon 34% | MCF7 breast 11.3% | HCT-116 colon 13% | KM12 colon 19.6%
active: MDA-MB-435 melanoma -54.8% | HCC-2998 colon 6.58%

Cn1c(COC(=O)N2CCCCC2)nc2c(N3CCOCC3)nc(-c3ccccc3)nc21
active: T-47D breast -38.4% | BT-549 breast -37.7% | MDA-MB-435 melanoma -81.9% | SW-620 colon -69.1% | MCF7 breast -65.3% | HCT-116 colon -59.3% | HCC-2998 colon -76.4% | KM12 colon -73.8%

c1ccc(N2N=C(c3cccc(Nc4ccncc4)c3)CC2c2ccc3c(c2)OCO3)cc1 (configuration not stated)
inactive: T-47D breast 48.5% | BT-549 breast 80% | HCT-116 colon 63.3%
active: MDA-MB-435 melanoma -73.2% | SW-620 colon -53.6% | MCF7 breast 2.01% | HCC-2998 colon 0.363% | KM12 colon 8.25%

COc1ccc(NS(=O)(=O)c2ccc(C)cc2)c([N+](=O)[O-])c1
inactive: T-47D breast 93.5% | BT-549 breast 104% | MDA-MB-435 melanoma 111% | SW-620 colon 103% | MCF7 breast 99.7% | HCT-116 colon 106% | HCC-2998 colon 99.6% | KM12 colon 104%

CC(=O)O[C@]1(C(C)=O)CC[C@H]2[C@@H]3C=C(Cl)C4=CC(=O)CC[C@]4(C)[C@H]3CC[C@@]21C
inactive: T-47D breast 97.1% | BT-549 breast 94.5% | MDA-MB-435 melanoma 113% | SW-620 colon 115% | MCF7 breast 112% | HCT-116 colon 96.7% | HCC-2998 colon 103% | KM12 colon 109%

COc1cc2nc(-c3ccc(C#N)cc3)[nH]c(=O)c2cc1OC
inactive: T-47D breast 112% | BT-549 breast 293% | MDA-MB-435 melanoma 103% | SW-620 colon 110% | MCF7 breast 100% | HCT-116 colon 94.3% | HCC-2998 colon 83.1% | KM12 colon 111%

C=C1C(=O)O[C@H]2[C@H]1CC/C(CNC(=O)/C=C/c1ccc(Br)cc1)=C\CC[C@@]1(C)O[C@@H]21
active: T-47D breast -41.3% | BT-549 breast -59.7% | MDA-MB-435 melanoma -47.8% | SW-620 colon -78.5% | MCF7 breast -66.7% | HCT-116 colon -81.4% | HCC-2998 colon -92.6%
inactive: KM12 colon 36.4%

Fc1ccccc1CSc1ncnc2nc[nH]c12
inactive: T-47D breast 97.7% | BT-549 breast 137% | MDA-MB-435 melanoma 109% | SW-620 colon 96% | MCF7 breast 96.9% | HCT-116 colon 97.6% | HCC-2998 colon 111% | KM12 colon 112%

C/C(=C(/c1ccccc1)c1ccc(OCC(O)CNCCN2CCOCC2)cc1)c1ccccc1 (configuration not stated)
active: MDA-MB-435 melanoma -63.8% | HCC-2998 colon -59.6%
inactive: T-47D breast 89.3% | BT-549 breast 105% | SW-620 colon 49% | MCF7 breast 44.6% | HCT-116 colon 106% | KM12 colon 54.3%

O=C1/C(=C/c2ccc(O)cc2)COc2ccc(-c3ccccc3)cc21
inactive: T-47D breast 30.8% | BT-549 breast 80.9% | MDA-MB-435 melanoma 60.7% | SW-620 colon 76.4% | MCF7 breast 34.2% | HCT-116 colon 32.1% | HCC-2998 colon 82% | KM12 colon 19.4%

NC(=S)N/N=C(\c1ccc(Cl)cc1)C1CC1
inactive: T-47D breast 30.6% | BT-549 breast 114% | MDA-MB-435 melanoma 93.8% | SW-620 colon 72% | MCF7 breast 18.5% | HCC-2998 colon 102% | KM12 colon 100%
active: HCT-116 colon 3.65%

COc1cc2nc(-c3ccc(C(F)(F)F)cc3)cc(OCCN3CCCC3)c2cc1OC
inactive: T-47D breast 86.5% | BT-549 breast 70.4% | MDA-MB-435 melanoma 97.2% | SW-620 colon 91.2% | MCF7 breast 85.1% | HCT-116 colon 67.3% | HCC-2998 colon 82% | KM12 colon 93.7%

COc1cc(C2CC(c3cccc(Nc4ccncc4)c3)=NN2c2cc(Cl)cc(Cl)c2)cc(OC)c1OC (configuration not stated)
active: MDA-MB-435 melanoma -85% | SW-620 colon -62.6% | MCF7 breast -50.7% | HCC-2998 colon -60.4% | KM12 colon -75.7%
inactive: T-47D breast 26.7% | BT-549 breast 104% | HCT-116 colon 87.3%

CC1=CC[C@@H]2CC[C@]3(C)[C@H](CC[C@@H]4[C@@]5(C)CCCNC(C)(C)[C@@H]5CC[C@]43C)[C@H]2[C@@H]1C
inactive: T-47D breast 65% | BT-549 breast 97.1%
active: MDA-MB-435 melanoma -17.3% | SW-620 colon -66.3% | MCF7 breast -28.2% | HCT-116 colon -32.1% | HCC-2998 colon -51.5% | KM12 colon -53%

COc1cc(COC(=O)CCCCC[P+](c2ccccc2)(c2ccccc2)c2ccccc2)c(OC)c2c1OCO2
inactive: T-47D breast 14.7% | BT-549 breast 55.5% | MDA-MB-435 melanoma 41.8% | SW-620 colon 58% | MCF7 breast 47.7% | HCT-116 colon 33.2% | HCC-2998 colon 64.9% | KM12 colon 36.1%

COc1cccc(CNCCN2C(=O)c3ccc4c5c(ccc(c35)C2=O)C(=O)N(CCNCc2cccc(OC)c2)C4=O)c1
inactive: T-47D breast 97.4% | BT-549 breast 96.1% | MDA-MB-435 melanoma 118% | HCC-2998 colon 97.8% | KM12 colon 82.4%
active: SW-620 colon -33% | MCF7 breast 9.83% | HCT-116 colon -41.6%

CN1CCN(c2cnc(C(=O)Nc3cc(F)cc4cccnc34)cn2)CC1
active: MCF7 breast 9.71% | HCT-116 colon 9.87%
inactive: T-47D breast 28.5% | BT-549 breast 62.2% | MDA-MB-435 melanoma 74.5% | SW-620 colon 39.6% | HCC-2998 colon 93% | KM12 colon 95%
